Cycloheximide cs = Cycloheximide Counterscreen for Small Molecule Inhibitors of Shiga Toxin. 300,000 compounds, 12% hits. cell reporter, cycloheximide protein synthesis inhibition counterscreen. max response, %. AID 2314, 2010; in the data active = max response mostly above about 13%, no sharp cut-off; inactive = mostly below about 14%; note: read at 38.3 µM for the half of the compounds with a filed dose
Shiga toxin inh = A qHTS for Small Molecule Inhibitors of Shiga Toxin. inhibition, % at 38.7 µM. 290,000 compounds, 9.2% hits. Vero cells, Shiga toxin protein synthesis inhibition reporter; in the data active = inhibition mostly above about 28%, no sharp cut-off; inactive = mostly below about 43%
NS1 inh = qHTS Assay for Inhibitors of Influenza NS1 Protein Function; Potency, µM (highest dose often 46.1 µM); 270,000 compounds, 0.4% hits; calls by dose curve; note: actives are rising curves; nearly all actives have a fitted effect of over 50% in size
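A cell-based growth assay was used: compounds that relieve NS1-induced slow growth of budding yeast raise OD600. Assay medium was yeast nitrogen base with ammonium sulphate and -URA supplement, pH 6.0, with 2% galactose.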
LmPK inh = qHTS Assay for Inhibitors of Leishmania Mexicana Pyruvate Kinase (LmPK); 290,000 compounds, 0.37% hits; purified LmPK, Kinase-Glo ATP luminescence, 1 h; Potency, µM (highest dose often 57.5 µM), hits mostly inhibitors
Target sequence (Q27686 whole entry, looked up): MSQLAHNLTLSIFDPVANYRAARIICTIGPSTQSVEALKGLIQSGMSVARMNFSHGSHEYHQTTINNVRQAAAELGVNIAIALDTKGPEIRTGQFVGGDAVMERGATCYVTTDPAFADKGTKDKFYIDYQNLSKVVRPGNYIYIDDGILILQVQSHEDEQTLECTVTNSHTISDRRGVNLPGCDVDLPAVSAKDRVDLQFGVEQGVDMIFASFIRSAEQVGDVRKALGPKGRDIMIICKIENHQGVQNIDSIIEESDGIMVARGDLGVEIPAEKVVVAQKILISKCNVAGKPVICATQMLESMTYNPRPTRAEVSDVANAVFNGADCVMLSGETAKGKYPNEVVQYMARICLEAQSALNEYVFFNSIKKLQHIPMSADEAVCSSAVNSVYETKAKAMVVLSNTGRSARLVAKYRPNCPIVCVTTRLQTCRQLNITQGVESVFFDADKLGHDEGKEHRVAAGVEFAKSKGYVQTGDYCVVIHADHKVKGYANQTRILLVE
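0.1 nM LmPK, 0.5 mM PEP, 0.1 mM ADP; 50 mM imidazole pH 7.2, 7 mM MgCl2, 50 mM KCl; 1 h RT. Kinase-Glo luminescence readout, normalized to no-enzyme (full inhibition) and uninhibited wells.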
Giardia FBPA inh = qHTS Assay for Inhibitors of Fructose-1,6-bisphosphate Aldolase from Giardia Lamblia; purified Giardia FBPA; A8B2U2; 290,000 compounds, 0.71% hits; Potency, µM (titrated, usually from 59.6 µM), hits mostly inhibitors; note: nearly all actives have a fitted effect of over 55% in size
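Giardia FBPA (40 nM reagent) was preincubated 10 min at RT with compound (up to 57.5 uM final), then substrate plus GAPDH/TPI/NAD/arsenate coupling system with diaphorase/resazurin was added; resorufin fluorescence (525/598 nm) was read after 20 min.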
Numbers stand for hits; i = inactive; ? = inconclusive; nt = no result shown; [ ] = dose if it differs, or a comment. In the library only some 14% were active in any assay of this set; here they are far more common. Unless noted, calls come from the whole dose curve; as a rule, active = well fitted curve in the direction sought with a large enough effect; inconclusive = small, poorly fitted or top-dose-only effect, or another doubt; inactive = no such curve, though single readings can be large; an effect the other way counts as inactive or inconclusive.

SMILES	Cycloheximide cs	Shiga toxin inh	NS1 inh	LmPK inh	Giardia FBPA inh
COc1ccc2[nH]c(C(=O)Nc3ccc4c(c3)OCO4)cc2c1	53	100	i	i	i
COc1ccc(-c2noc(-c3ccc(Br)o3)n2)cc1	29.9	69.4	i	i	i
O=C(Nc1ccccc1)c1cc2n(n1)C(C(F)(F)F)CC(C1CC1)N2 (stereo unspecified)	36	58	i	i	i
O=C(O)[C@H]1O[C@@H](Oc2ccc3ccc(=O)oc3c2)[C@H](O)[C@@H](O)[C@@H]1O	i	i	nt	nt	i
CSc1ccc(/C=N/NC(=O)c2cccs2)cc1	52	66	i	i	i
O=C(/C=C/c1ccc(-c2cccc([N+](=O)[O-])c2)o1)N1CCOCC1	31	146	i	i	i
O=[N+]([O-])c1cccc(CN2CCN(Cc3ccco3)CC2)c1	i	i	i	i	?
COc1ccc(/C=C/c2nc(C)c(-c3ccccc3)c(=O)[nH]2)cc1OC	i	i	i	i	i
O=C(Oc1ccc(-c2nnco2)cc1)C1CCN(C(=O)c2ccc(F)cc2)CC1	i	i	i	i	i
CC(NC(=O)C(NS(=O)(=O)c1cccc2nsnc12)C(C)C)c1ccccc1 (stereo unspecified)	i	i	i	i	i
CC1CCCCN1C(=O)c1ccc(OC2CCN(S(=O)(=O)N(C)C)CC2)cc1 (stereo unspecified)	26	i	i	i	i
Cc1cccc(NC(=O)c2sc3nc(-c4ccc(F)cc4)cn3c2C)n1	i	i	i	i	i
Cc1cccc(-n2c(C)cc(C(=O)NC3CCCCC3)c2C)c1	94	85	i	i	i
Cc1ccc(S(=O)(=O)N(CC(=O)N(C(C)C)C(C)C)C(=O)N2CCN(C)CC2)cc1	i	i	i	i	i
CCCn1cnc2sc(C(N)=O)c(C)c2c1=O	i	i	i	i	i
CCC(=O)c1ccccc1OCCCN1CCC(Cc2ccccc2)CC1	i	i	i	i	i
COc1cc(O)oc1C=Nc1ccccc1	27	109	i	i	i
COc1ccc(-c2cc(C(=O)OCC(=O)N(C)C3CCS(=O)(=O)C3)c3ccccc3n2)cc1OC (stereo unspecified)	16.9	i	nt	i	i
Cc1cc2cc(CNC(=O)Nc3ccccc3)ccc2[nH]1	27.5	94.9	nt	i[11.5 µM]	i
O=C(Nc1ccc(Cl)c(Cl)c1)C1=Cc2ccccc2OC1	42.8	65.8	i	i	i
Nc1nc2ccccc2n1C(=O)c1ccco1	55	90	i	?	i
Cc1cnc(NC(=O)CCN2C(=O)C3CCCCC3C2=O)s1 (stereo unspecified)	i	i	i	i	i
C/C(=N\Nc1ncc(Cl)cc1Cl)c1ccc(OC(F)F)cc1	50.2	42.3	i	i	i
COc1cccc2[nH]c3c(N4CCCCC4)ncnc3c12	45	i	i	i	i
CC(C)(C)OC(=O)N1CCC(c2c(C(=O)N3CCN(C(=O)c4ccco4)CC3)cnn2-c2cccc(Cl)c2)CC1	i	i	i	i	i
SMILES	Cycloheximide cs	Shiga toxin inh	NS1 inh	LmPK inh	Giardia FBPA inh
CC(C)c1ccc(N=Nc2c(O)[nH]c(=O)[nH]c2=O)cc1	i	i	i	i	i
O=C(COc1ccccc1Cl)NCCCN1CCOCC1	i	i	i	i	i
C/C(=N\NC(=O)c1cccnc1)c1cccc([N+](=O)[O-])c1	i	i	nt	i	i
CCc1ccc(CCC(=O)Nc2ccc(Br)cc2)o1	i	nt	i	i	i
Clc1ccc(NCc2cccnc2)cc1	i	i	i	i	i
O=C(CSc1cn[nH]n1)Nc1ccc(Cl)cc1Cl	i	i	i	i	i
O=C(c1cccs1)c1coc2ccc(O)c(CN(CCO)CCO)c12	17	63	i	i	i
Fc1cccc(/C=N/N=C/c2cccc(F)c2)c1	31	112	i	i	i
CCCC(=O)Nc1nc(C(=O)OCC)cs1	18	i	i	i	i
COc1ccc2[nH]cc(CCNc3nc(-c4cccc(C#N)c4)nc4ccccc34)c2c1	nt	nt	nt	nt	i
COc1ccc(-c2cc3c(=O)n(CC(=O)NCc4ccc(Cl)cc4)ncn3n2)cc1	i	i	i	i	i
CC(C)(O)[C@@H]1CCC[N+]2(C)CCCC[C@H]12 (stereo partly specified)	nt	nt	nt	nt	i
COc1cc2c(cc1OC)CN(C(=O)C(CCSC)NS(=O)(=O)c1ccc(C)cc1)CC2 (stereo unspecified)	i	i	i	i	i
Cc1cc(NS(=O)(=O)c2ccc(NC(=O)COc3ccc(Cl)c(C)c3)cc2)no1	i	i	i	i	i
COc1ccc(CNC(=O)N[C@@H](CC(C)C)C(=O)O)cc1OC	i	i	i	i	i
Cc1ccc(N=Nc2ccc(O)cc2)c(Br)c1	44	49	i	i	i
O=C(Nc1ccc2c(c1)CCC2)c1ccc(F)c(S(=O)(=O)N2CCOCC2)c1	27	36	i	i	i
NCCNCCN	43	91	nt	nt	18µM
Cc1ccc(C)c(NC(=O)CCC(=O)NN=C2CCCC2)c1	i	i	i	i	nt
O=C(N/N=C/c1cn(-c2ccccc2)nc1-c1cc2ccccc2o1)c1c[nH]c2ccccc12	45	133	i	i	i
O=C(Nc1ccc(S(=O)(=O)Nc2ncccn2)cc1)c1ccccc1Br	i	i	i	i	i
CC(C)(C)C(=O)NC(c1ccc(Cl)cc1)[C@]1(C)C[C@H]1C1CCCCC1 (stereo partly specified)	nt	nt	nt	nt	i
CCCn1c(SCC(=O)NNC(=O)c2ccc(C)cc2)nnc1C(C)C	i	i	i	i	nt
Clc1ccccc1CN1CCN(/N=C/C=C\c2ccco2)CC1	16	69	i	i	i
C=CCn1cccc(C(=O)Nc2ccc(OCC)cc2)c1=O	35.3	95.1	nt	i	i
SMILES	Cycloheximide cs	Shiga toxin inh	NS1 inh	LmPK inh	Giardia FBPA inh
COc1ccc(CC(=O)N2CCc3ccccc3C2)cc1	22	24	i	i	i
N#Cc1ccccc1OCC(=O)N1CCc2ccccc2C1	i	i	i	i	i
Cc1nc(NC2CCCCC2)c2nc(-c3ccccc3)n(C(C)CN(C)C)c2n1 (stereo unspecified)	nt	nt	nt	nt	i
O=C(NN1C(=O)C2C3C=CC(C4CC34)C2C1=O)c1cccc(Cl)c1 (stereo unspecified)	48	132	i	i	i
Cc1nnc2sc(-c3ccncc3)nn12	i	i	i	i	i
CCC(=O)N(CC)c1nc(-c2ccc(OC)cc2)cs1	60.8	84.4	i	i	i
O=C(c1cc(-c2ccccc2Cl)on1)N1CCCC1	14	i	i	i	i
CCOC(=O)C1CCCCN1Cc1ccc(-c2ccccc2)cc1 (stereo unspecified)	i	i	i	i	i
